In paper PMC11102866, “Nucleosome-bound NR5A2 structure reveals pioneer factor mechanism by DNA minor groove anchor competition”:

B1: 102 (nucleosome)
DNA 1: ATCCTGGAGAATCCCGGTGCCGAGGCCGCTCAATTGGTCGTAGACAGCTCTAGCACCGCTTAAACGCACGTACGCGCTGTCCCCCGCGTTTTAACCGCCAAGGGTCAAGGCCACTAGTCTCCAGGCACGTGTCAGATATATACATCCTGTGAT
DNA 2: ATCACAGGATGTATATATCTGACACGTGCCTGGAGACTAGTGGCCTTGACCCTTGGCGGTTAAAACGCGGGGGACAGCGCGTACGTGCGTTTAAGCGGTGCTAGAGCTGTCTACGACCAATTGAGCGGCCTCGGCACCGGGATTCTCCAGGAT
modifications: reconstituted with mouse histones H2A, H2B, H3.3 and H4
B2: 104 (nucleosome)
DNA 1: ATCCTGGAGAATCCCGGTGCCGAGGCCGCTCAATTGGTCGTAGACAGCTCTAGCACCGCTTAAACGCACGTACGCGCTGTCCCCCGCGTTTTAACCGCCAAGGGGATCAAGGCCAAGTCTCCAGGCACGTGTCAGATATATACATCCTGTGAT
DNA 2: ATCACAGGATGTATATATCTGACACGTGCCTGGAGACTTGGCCTTGATCCCCTTGGCGGTTAAAACGCGGGGGACAGCGCGTACGTGCGTTTAAGCGGTGCTAGAGCTGTCTACGACCAATTGAGCGGCCTCGGCACCGGGATTCTCCAGGAT
modifications: reconstituted with mouse histones H2A, H2B, H3.3 and H4
B3: 105 (nucleosome)
DNA 1: ATCCTGGAGAATCCCGGTGCCGAGGCCGCTCAATTGGTCGTAGACAGCTCTAGCACCGCTTAAACGCACGTACGCGCTGTCCCCCGCGTTTTAACCGCCAAGGGGATTCAAGGCCAGTCTCCAGGCACGTGTCAGATATATACATCCTGTGAT
DNA 2: ATCACAGGATGTATATATCTGACACGTGCCTGGAGACTGGCCTTGAATCCCCTTGGCGGTTAAAACGCGGGGGACAGCGCGTACGTGCGTTTAAGCGGTGCTAGAGCTGTCTACGACCAATTGAGCGGCCTCGGCACCGGGATTCTCCAGGAT
modifications: reconstituted with mouse histones H2A, H2B, H3.3 and H4
B4: 103 (nucleosome)
DNA 1: ATCCTGGAGAATCCCGGTGCCGAGGCCGCTCAATTGGTCGTAGACAGCTCTAGCACCGCTTAAACGCACGTACGCGCTGTCCCCCGCGTTTTAACCGCCAAGGGGTCAAGGCCATAGTCTCCAGGCACGTGTCAGATATATACATCCTGTGAT
DNA 2: ATCACAGGATGTATATATCTGACACGTGCCTGGAGACTATGGCCTTGACCCCTTGGCGGTTAAAACGCGGGGGACAGCGCGTACGTGCGTTTAAGCGGTGCTAGAGCTGTCTACGACCAATTGAGCGGCCTCGGCACCGGGATTCTCCAGGAT
modifications: reconstituted with mouse histones H2A, H2B, H3.3 and H4
B5: 106 (nucleosome)
DNA 1: ATCCTGGAGAATCCCGGTGCCGAGGCCGCTCAATTGGTCGTAGACAGCTCTAGCACCGCTTAAACGCACGTACGCGCTGTCCCCCGCGTTTTAACCGCCAAGGGGATTTCAAGGCCATCTCCAGGCACGTGTCAGATATATACATCCTGTGAT
DNA 2: ATCACAGGATGTATATATCTGACACGTGCCTGGAGATGGCCTTGAAATCCCCTTGGCGGTTAAAACGCGGGGGACAGCGCGTACGTGCGTTTAAGCGGTGCTAGAGCTGTCTACGACCAATTGAGCGGCCTCGGCACCGGGATTCTCCAGGAT
modifications: reconstituted with mouse histones H2A, H2B, H3.3 and H4
B6: 111 (nucleosome)
DNA 1: ATCCTGGAGAATCCCGGTGCCGAGGCCGCTCAATTGGTCGTAGACAGCTCTAGCACCGCTTAAACGCACGTACGCGCTGTCCCCCGCGTTTTAACCGCCAAGGGGATTACTCCTCAAGGCCAAGGCACGTGTCAGATATATACATCCTGTGAT
DNA 2: ATCACAGGATGTATATATCTGACACGTGCCTTGGCCTTGAGGAGTAATCCCCTTGGCGGTTAAAACGCGGGGGACAGCGCGTACGTGCGTTTAAGCGGTGCTAGAGCTGTCTACGACCAATTGAGCGGCCTCGGCACCGGGATTCTCCAGGAT
modifications: reconstituted with mouse histones H2A, H2B, H3.3 and H4
B7: 109 (nucleosome)
DNA 1: ATCCTGGAGAATCCCGGTGCCGAGGCCGCTCAATTGGTCGTAGACAGCTCTAGCACCGCTTAAACGCACGTACGCGCTGTCCCCCGCGTTTTAACCGCCAAGGGGATTACTTCAAGGCCACCAGGCACGTGTCAGATATATACATCCTGTGAT
DNA 2: ATCACAGGATGTATATATCTGACACGTGCCTGGTGGCCTTGAAGTAATCCCCTTGGCGGTTAAAACGCGGGGGACAGCGCGTACGTGCGTTTAAGCGGTGCTAGAGCTGTCTACGACCAATTGAGCGGCCTCGGCACCGGGATTCTCCAGGAT
modifications: reconstituted with mouse histones H2A, H2B, H3.3 and H4

biological target: NR5A2 wild type;histone octamer (Homo sapiens;, UniProt O00482;C0HKE1;Q6ZWY9;P84244;P62806 1-541;2-130;2-126;2-136;2-103, |); assay: SeEN-seq (EMSA of nucleosome library followed by sequencing); 0.8 uM human NR5A2; 20 mM Tris-HCl pH 7.5, 120 mM NaCl, 1 mM MgCl2, 10 uM ZnCl2, 1 mM DTT, 100 ug/ml BSA, room temperature, 30 min; 0.1 uM nucleosome library; high values mean tight binding

| Binder | binding signal |
| --- | --- |
| B1 | 0.685 log2 enrichment (bound/unbound, relative to Widom 601) |
| B2 | 1.03 log2 enrichment (bound/unbound, relative to Widom 601) |
| B3 | 1.55 log2 enrichment (bound/unbound, relative to Widom 601) |
| B4 | 0.782 log2 enrichment (bound/unbound, relative to Widom 601) |
| B5 | 1.84 log2 enrichment (bound/unbound, relative to Widom 601) |
| B6 | 1.01 log2 enrichment (bound/unbound, relative to Widom 601) |
| B7 | 0.938 log2 enrichment (bound/unbound, relative to Widom 601) |

biological target: mouse Nr5a2 wild type;histone octamer (Mus musculus;, UniProt P45448;C0HKE1;Q6ZWY9;P84244;P62806 1-560;2-130;2-126;2-136;2-103, |); assay: SeEN-seq (EMSA of nucleosome library followed by sequencing); 1.2 uM mouse Nr5a2; 20 mM Tris-HCl pH 7.5, 120 mM NaCl, 1 mM MgCl2, 10 uM ZnCl2, 1 mM DTT, 100 ug/ml BSA, room temperature, 30 min; 0.1 uM nucleosome library; high values mean tight binding

| Binder | binding signal |
| --- | --- |
| B1 | 0.658 log2 enrichment (bound/unbound, relative to Widom 601) |
| B2 | 0.764 log2 enrichment (bound/unbound, relative to Widom 601) |
| B3 | 1.09 log2 enrichment (bound/unbound, relative to Widom 601) |
| B4 | 0.764 log2 enrichment (bound/unbound, relative to Widom 601) |
| B5 | 1.23 log2 enrichment (bound/unbound, relative to Widom 601) |
| B6 | 1.02 log2 enrichment (bound/unbound, relative to Widom 601) |
| B7 | 0.719 log2 enrichment (bound/unbound, relative to Widom 601) |
